Among all 290,000 compounds or so, about 4,200 (1.4%) were called active.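 The calls were made as follows: active = binding response more than 3 SD above or below the average of its plate-row segment, actives on both sides; inconclusive = wells at one plate position flagged as instrument error; inactive = the rest.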 For the sample, actives were picked, then their nearest neighbours and some compounds at random.
Biological target: Mitogen-activated protein kinase kinase kinase 3 (Homo sapiens) (UniProt Q99759)
Sequence (Q99759 whole entry, looked up): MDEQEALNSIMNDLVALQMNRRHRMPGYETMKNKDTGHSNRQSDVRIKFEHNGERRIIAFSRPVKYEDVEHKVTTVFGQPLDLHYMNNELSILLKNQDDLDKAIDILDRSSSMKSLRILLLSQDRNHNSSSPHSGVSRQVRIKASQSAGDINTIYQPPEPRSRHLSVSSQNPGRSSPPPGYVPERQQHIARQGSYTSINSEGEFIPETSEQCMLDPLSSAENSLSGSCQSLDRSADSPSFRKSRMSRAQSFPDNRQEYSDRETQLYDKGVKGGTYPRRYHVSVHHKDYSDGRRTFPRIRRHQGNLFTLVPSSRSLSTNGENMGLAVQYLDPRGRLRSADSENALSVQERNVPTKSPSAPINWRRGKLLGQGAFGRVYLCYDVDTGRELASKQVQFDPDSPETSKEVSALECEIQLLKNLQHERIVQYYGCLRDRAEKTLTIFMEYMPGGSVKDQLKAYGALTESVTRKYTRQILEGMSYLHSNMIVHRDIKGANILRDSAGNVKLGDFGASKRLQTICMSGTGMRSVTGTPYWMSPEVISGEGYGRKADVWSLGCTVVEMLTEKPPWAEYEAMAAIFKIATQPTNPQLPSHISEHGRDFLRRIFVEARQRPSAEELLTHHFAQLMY
Experiment: compounds raising or lowering MEK5 association with MEKK3 PB1 – biochemical, wildtype MEKK3, multiplex bead flow cytometry, Alexa488-MEK5, primary screen (AID 1529);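 also: Alexa488 bead fluorescence after subtracting the streptavidin-only scavenger bead signal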
Conditions: bead-based flow cytometry, Alexa488-MEK5 binding to MEKK3; at 10 µM; actives lie on both sides; 0 = blocked by unlabeled MEK5, 100 = vehicle

Row | SMILES | binding response (% of control)
1 | COc1cccc(CC2(CO)CCCN(Cc3ccc(OC(F)F)cc3)C2)c1 (stereo not drawn) | 109% (inactive)
2 | COc1ccc2c(c1)C(=C(C#N)C#N)C(=O)N2CCc1ccccc1 | 96% (inactive)
3 | O=C(Nc1cccc2ncccc12)C(Cl)(Cl)Cl | 101% (inactive)
4 | CN(C)CCCN(C(=O)COc1ccccc1)c1nc2c(Cl)cccc2s1 | 35% [inhibitor] (active)
5 | FC(F)Oc1ccc(NC(=S)NCc2ccco2)cc1Cl | 99% (inactive)
6 | C#CCOc1ccccc1/C=C1/C(=O)ON=C1C | 110% (inactive)
7 | O=c1c2ccccc2nnn1CSc1nnnn1-c1ccccc1 | 101% (inactive)
8 | COc1ccccc1CCNS(=O)(=O)c1cn(C)nc1C | 104% (inactive)
9 | CCOC(=O)C(NS(=O)(=O)c1ccc(C)cc1)(C(F)(F)F)P(=O)(OCC(C)C)OCC(C)C (stereo not drawn) | 140% (active)
10 | COc1cccc(NC(=O)CN(C)C(=O)Cc2ccc(Cl)cc2Cl)c1 | 106% (inactive)
11 | Cc1ccc(N2C(=O)CC(N3CCSCC3)C2=O)c(C)c1 (stereo not drawn) | 55% [inhibitor] (active)
12 | Cc1ccc(SCC(=O)Nc2ccc3c(c2)OCCO3)cc1 | 127% (inactive)
13 | C=CCn1c(-c2sc(-c3ccccc3)nc2C)n[nH]c1=S | 99% (inactive)
14 | O=c1cc(N2CCCCC2)c(-c2ccccc2)nn1Cc1cccc(F)c1 | 157% (active)
15 | CCCOc1ccc(C(=O)NCCc2ccccc2)cc1 | 97% (inactive)
16 | CCOc1ccc(C(=O)Nc2ccc(CN3CCOCC3)cc2)cc1Cl | 103% (inactive)
17 | CCOC(=O)COn1c(=O)c(-c2ccc(OCC)cc2)[n+]([O-])c2ccccc21 | 109% (inactive)
18 | CCO[C@H]1OC(C(=O)N2CCCCCCC2)=C[C@@H](c2ccc(C(F)(F)F)cc2)[C@@H]1CCCO | 107% (inactive)
19 | Brc1ccccc1C1N=C(c2ccccc2)NO1 (stereo not drawn) | 103% (inactive)
20 | COC(=O)c1cc(NC(=O)c2cccnc2)ccc1N1CCOCC1 | 102% (inactive)
21 | COC(=O)c1nc2n(n1)C(c1ccc([N+](=O)[O-])cc1)C(C(=O)Nc1ccc(Cl)cc1)=C(C)N2 (stereo not drawn) | 139% (active)

Row | SMILES | binding response (% of control)
22 | CC(C)CNS(=O)(=O)c1ccc(CCC(=O)NCc2ccc(Cl)cc2)cc1 | 96% (inactive)
23 | CCCc1nnc(NC(=O)CCC(=O)NC2CC2)s1 | 96% (inactive)
24 | C/C(=N\NC(=O)Cc1ccc(F)cc1)c1ccc(F)cc1 | 98% (inactive)
25 | CC(=O)Nc1ccc(NC(=S)NC(=O)c2ccc([N+](=O)[O-])c(C)c2)cc1 | 97% (inactive)
26 | Cc1cnc(NC(=O)CSc2nnc(C)s2)s1 | 100% (inactive)
27 | COc1cccc(NC(=S)NCc2ccccn2)c1 | 143% (active)
28 | Cc1nc2ccccc2nc(C)c1=NOCc1ccc(Cl)cc1Cl | 98% (inactive)
29 | Cc1ccccc1OCC(=O)Nc1ccc(S(=O)(=O)N2CCOCC2)cc1 | 95% (inactive)
30 | COc1ccc2nc(Nc3nc(-c4cc5ccccc5oc4=O)cs3)sc2c1 | 82% (inactive)
31 | COc1ccccc1NC(=S)N1CCN(c2ccc(F)cc2)CC1 | 45% [inhibitor] (active)
32 | COc1ccccc1N1CCN(CCCCOc2ccc(F)cc2)CC1 | 124% (active)
33 | CC(=O)Nc1ccc(S(=O)(=O)N2CCC(C(=O)NC3CC3)CC2)cc1 | 104% (inactive)
34 | CCOC(=O)/C(C#N)=C/c1ccc(OCC(=O)Nc2ccccc2)c(OC)c1 | 27% [inhibitor] (active)
35 | Cc1nnc(NC(=O)C(c2ccccc2)c2ccccc2)s1 | 98% (inactive)
36 | Cc1ccc2c(C)c(C(=O)N3CCN(c4ccncc4)CC3)oc2c1C | 106% (inactive)
37 | COC(=O)c1c(NC(=O)CCCC(=O)O)sc2c1CCCCC2 | 99% (inactive)
38 | Cc1nn(-c2ccccc2)c(Cl)c1C(=O)Nc1ccccc1 | 98% (inactive)
39 | COc1ccc(CN2CC[C@H]3C=CC[C@@H](C(=O)N4CCOCC4)[C@H]3C2=O)cc1OC | 98% (inactive)
40 | C/C(=N\Nc1ncc(Cl)cc1Cl)c1cccs1 | 103% (inactive)
41 | O=C(Cc1cc(=O)[nH][nH]1)N/N=C/c1ccccc1[N+](=O)[O-] | 121% (inactive)
42 | C#CCOCCOCCOCCNc1nc(N2CCN(C(=O)C([C@@H](C)CC)n3cc(C(N)COC(=O)C(F)(F)F)nn3)CC2)nc(N2CCN(C(=O)[C@H](Cc3ccc(O)cc3)n3cc(C(N)[C@H](C)CC)nn3)CC2)n1 (stereo partly drawn) | 104% (inactive)

Row | SMILES | binding response (% of control)
43 | Cc1cc(=O)oc2c3c(cc(OCC(=O)N[C@H](C(=O)O)c4ccccc4)c12)OC(C)(C)CC3 | 97% (inactive)
44 | Cc1noc(C)c1S(=O)(=O)Nc1ccc(C(=O)O)cc1 | 98% (inactive)
45 | Cc1ccc(NC(=O)Cc2nnc(SCC(=O)Nc3nncs3)n2C)cc1 | 97% (inactive)
46 | Cc1c(Cl)cccc1NC(=O)[C@@]1(CC(=O)O)CC(/C=C/c2ccccc2)=NO1 | 96% (inactive)
47 | COc1cc([N+](=O)[O-])ccc1NC(=O)CN1CCCC1 | 104% (inactive)
48 | COc1cc(C(C)=O)ccc1OC(=O)CN1C(=O)c2ccccc2C1=O | 102% (inactive)
49 | COc1cccc(CNS(=O)(=O)c2ccc3c(c2)N(C(C)=O)CCS3)c1 | 93% (inactive)
50 | CCOc1ccc(C(=O)Nc2cc(OC)ccc2OC)cc1 | 97% (inactive)
51 | CC(C)(C)NC(=O)c1ccc(Cn2cc(C(F)(F)F)ccc2=O)cc1 | 100% (inactive)
52 | COc1ccc(C)cc1NC(=O)CN(C)S(=O)(=O)c1ccc2c(c1)n(C)c(=O)c(=O)n2C | 101% (inactive)
53 | CCO[C@@H]1OC(C(=O)N2CCOCC2)=C[C@H](C)[C@H]1CCCO | 99% (inactive)
54 | Cc1ccccc1C(=O)NNC(=O)CN1C(=O)c2ccccc2C1=O | 135% (active)
55 | O=C(O)C1=NN(c2c(F)c(F)cc(F)c2F)C(=O)CC1 | 95% (inactive)
56 | COc1ccc(C(=O)CSc2nnc(COc3ccccc3)n2Cc2ccco2)cc1 | 102% (inactive)
57 | CCc1nnc(SCc2cccc(F)c2)nc1CC | 101% (inactive)
58 | COC(=O)c1ccc(NC(=O)c2cc3c(CO)cnc(C)c3oc2=Nc2cccc(C(N)=O)c2)cc1 | 102% (inactive)
59 | Cc1ccc(CSc2nsc(C)c2C#N)cc1 | 103% (inactive)
60 | CCCN1CCn2c3c(c4cc(Br)ccc42)CCCC31 (stereo not drawn) | 96% (inactive)
61 | COc1ccc(CNC(=O)C2CCN(S(=O)(=O)c3ccc(SC)cc3)CC2)cc1 | 101% (inactive)
62 | CCCCC1(C(=O)OCC)NC(c2ccc(O)cc2)C2C(=O)N(c3ccccc3)C(=O)C21 (stereo not drawn) | 104% (inactive)
63 | CCOC(=O)CNC(=O)CSc1nc2cccnc2n1CC | 127% (active)

Reference: PubChem BioAssay AID1529 (NMMLSC, 2009)
